Laboratory results taken from PubChem BioAssay (NCI).
Compounds without any hit were thinned out: in the full panel of roughly 79,000, 15% have a hit. Active and inactive are the calls of the source. No stated cut-off is given here; in the data, active means growth inhibition above about 70%; inactive means the rest.

Key:
[1] = NCI Yeast Anticancer Drug Screen. Data for the rad52 strain (AID 147);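 further: 0% = growth of vehicle-treated control cultures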; conditions: S. cerevisiae rad52 mutant growth inhibition, hits give high values
Procedure, shortened: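 Screen used a yeast mutant impaired in DNA repair. After compound exposure, growth was measured. Values reflect inhibition compared with vehicle-treated cells.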

[2] = NCI Yeast Anticancer Drug Screen. Data for the wt1 strain (AID 149);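 further: 0% = growth of vehicle-treated wt1 cultures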; conditions: S. cerevisiae wt1 strain (SPY 50644) growth inhibition, hits give high values
Procedure, shortened: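 Each compound is tested on wt1 yeast and the loss of growth versus vehicle gives the inhibition value.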

[3] = NCI Yeast Anticancer Drug Screen. Data for the rad50EPP+ strain (AID 151);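 further: 0% = growth of vehicle-treated control cultures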; conditions: S. cerevisiae rad50 mutant strain, hits give high values
Procedure, shortened: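 Exposing the rad50EPP+ strain to each compound, growth was compared with vehicle-only cultures to give inhibition.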

[4] = NCI Yeast Anticancer Drug Screen. Data for the mgt1 strain (AID 153); conditions: S. cerevisiae mgt1 mutant growth inhibition, hits give high values
Procedure, shortened: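 Genetically defined yeast (mgt1) treated with compound; inhibition of growth expressed against vehicle-treated controls.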

[5] = NCI Yeast Anticancer Drug Screen. Data for the rad50 strain (AID 155);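 further: 0% = growth of vehicle-only cultures of the same strain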; conditions: S. cerevisiae rad50 strain growth inhibition, hits give high values
Procedure, shortened: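 Vehicle-treated cultures provide the reference for the growth inhibition reported for compound-exposed, repair-deficient yeast.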

[6] = NCI Yeast Anticancer Drug Screen. Data for the mec2-1 strain (AID 157); conditions: S. cerevisiae mec2-1 strain, hits give high values
Procedure, shortened: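 Readout is yeast growth inhibition, normalised to vehicle-treated controls, in the mec2-1 strain exposed to compound.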

[7] = NCI Yeast Anticancer Drug Screen. Data for the rad14 strain (AID 159);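 further: 0% = growth of vehicle-treated control cultures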; conditions: S. cerevisiae rad14 strain growth inhibition, hits give high values
Procedure, shortened: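 Inhibition of growth is reported for a repair-deficient yeast mutant following compound treatment, calculated relative to cultures that received vehicle.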

[8] = NCI Yeast Anticancer Drug Screen. Data for the sgs1 mgt1 strain (AID 161);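 further: 0% = growth of cultures given vehicle only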; conditions: S. cerevisiae sgs1 mgt1 strain, hits give high values
Procedure, shortened: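 Yeast cells carrying a defined DNA-repair defect were exposed to test compounds. Growth inhibition was measured relative to vehicle-treated controls.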

[9] = NCI Yeast Anticancer Drug Screen. Data for the CLN2oe strain (AID 163);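 further: 0% = growth of vehicle-only control cultures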; conditions: S. cerevisiae CLN2oe strain, hits give high values
Procedure, shortened: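 Values reflect how much compound exposure reduced yeast growth, referenced to vehicle-exposed cells. Assay organism is a strain with a defined genetic change affecting cell-cycle control.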

[10] = NCI Yeast Anticancer Drug Screen. Data for the cln2 rad14 strain (AID 165);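 further: 0% = growth equal to vehicle treated cultures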; conditions: S. cerevisiae cln2 rad14 strain, hits give high values
Procedure, shortened: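 Relative to vehicle controls, growth inhibition of compound-treated cln2 rad14 yeast was recorded.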

[11] = NCI Yeast Anticancer Drug Screen. Data for the bub3 strain (AID 167); conditions: S. cerevisiae bub3 mutant strain, hits give high values
Procedure, shortened: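 Mutant yeast screening strain plus compound; vehicle-treated cultures serve as the 0% inhibition reference.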

[12] = NCI Yeast Anticancer Drug Screen. Data for the mlh1 strain (AID 171);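 further: 0% = growth of vehicle-treated control cultures of the same strain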; conditions: S. cerevisiae mlh1 strain growth inhibition, hits give high values
Procedure, shortened: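 Steps: expose the defined-mutant yeast strain to compound; expose a parallel culture to vehicle; measure growth; express compound effect as inhibition relative to the vehicle culture.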

[13] = NCI Yeast Anticancer Drug Screen. Data for the sgs1 strain (AID 173);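 further: 0% = growth of vehicle-only control cultures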; conditions: S. cerevisiae sgs1 mutant, hits give high values
Procedure, shortened: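 Treat defined-mutant yeast with compound; measure growth; calculate inhibition relative to vehicle-treated cells.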

[14] = NCI Yeast Anticancer Drug Screen. Data for the mlh1 rad18 strain (AID 175); conditions: S. cerevisiae mlh1 rad18 strain growth inhibition, hits give high values
Procedure, shortened: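 Test agents were incubated with a yeast strain of defined genotype (DNA damage repair defect). Inhibition of growth was derived by comparison with vehicle-exposed cultures.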

[15] = NCI Yeast Anticancer Drug Screen. Data for the rad18 strain (AID 177); conditions: S. cerevisiae rad18 mutant growth inhibition, hits give high values
Procedure, shortened: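 A genetically defined yeast mutant impaired in DNA damage repair was treated with test compounds, then its growth was measured against cultures receiving vehicle alone.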

[16] = NCI Yeast Anticancer Drug Screen. Data for the wt2 strain (AID 169); conditions: S. cerevisiae wt2 strain growth inhibition, hits give high values
Procedure, shortened: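 Values express reduction in yeast growth under compound treatment, referenced to vehicle-treated cells.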

[17] = at 5.0 µM (retest, dose inferred, filed as 0.5)
[18] = at 50.0 µM (retest, dose inferred, filed as 5.0)

Measured: growth inhibition

CCN(CC)C(C)(C)C(=O)/C=C/c1ccccc1
active: [5]; [18] 80% | [8]; [18] 92% | [11]; [18] 77% | [14]; [18] 95%
inactive: [1]; at 1.2 µM -1% | [1]; at 3.7 µM -1% | [1]; at 11.0 µM 0% | [1]; at 33.0 µM -1% | [1]; at 100.0 µM 2% | [2]; at 1.2 µM 0% | [2]; at 3.7 µM 5% | [2]; at 11.0 µM 2% | [2]; at 33.0 µM 2% | [2]; at 100.0 µM 4% | [3]; at 1.2 µM 2% | [3]; at 3.7 µM 6% | [3]; at 11.0 µM 8% | [3]; at 33.0 µM 6% | [3]; at 100.0 µM 5% | [4]; at 1.2 µM -3% | [4]; at 3.7 µM -3% | [4]; at 11.0 µM -3% | [4]; at 33.0 µM -1% | [4]; at 100.0 µM 2% | [5]; at 1.2 µM 0% | [5]; at 3.7 µM 2% | [5]; [17] 19% | [5]; at 11.0 µM 0% | [5]; at 33.0 µM 1% | [5]; at 50.0 µM 17.2% | [5]; at 100.0 µM 3% | [6]; at 1.2 µM 1% | [6]; at 3.7 µM 6% | [6]; [17] -15% | [6]; at 11.0 µM 5% | [6]; at 33.0 µM 9% | [6]; [18] 47% | [6]; at 50.0 µM 13.7% | [6]; at 100.0 µM 4% | [7]; at 1.2 µM -3% | [7]; at 3.7 µM -3% | [7]; at 11.0 µM 1% | [7]; at 33.0 µM 5% | [7]; at 100.0 µM 14% | [8]; [17] 42% | [8]; at 50.0 µM 17.6% | [9]; at 1.2 µM -4% | [9]; at 3.7 µM -12% | [9]; at 11.0 µM -4% | [9]; at 33.0 µM 1% | [9]; at 100.0 µM 2% | [10]; [17] -9% | [10]; [18] 46% | [10]; at 50.0 µM 7.15% | [11]; at 1.2 µM -1% | [11]; at 3.7 µM -3% | [11]; [17] 9% | [11]; at 11.0 µM 0% | [11]; at 33.0 µM -1% | [11]; at 50.0 µM 17.8% | [11]; at 100.0 µM -5% | [12]; at 1.2 µM 2% | [12]; at 3.7 µM 2% | [12]; at 11.0 µM 3% | [12]; at 33.0 µM 3% | [12]; at 100.0 µM 5% | [13]; at 1.2 µM 2% | [13]; at 3.7 µM 1% | [13]; at 11.0 µM 4% | [13]; at 33.0 µM 6% | [13]; at 100.0 µM 7% | [14]; [17] 57% | [14]; at 50.0 µM 20.4% | [15]; at 1.2 µM 1% | [15]; at 3.7 µM -1% | [15]; at 11.0 µM -1% | [15]; at 33.0 µM 3% | [15]; at 100.0 µM 6%

COc1ccc2c(c1)C(=O)c1ccccc1C2
active: [11]; at 11.0 µM 74% | [11]; at 33.0 µM 82% | [11]; [18] 85% | [11]; at 50.0 µM 75% | [11]; at 100.0 µM 80%
inactive: [1]; at 1.2 µM 3% | [1]; at 3.7 µM 9% | [1]; at 11.0 µM 20% | [1]; at 33.0 µM 35% | [1]; at 100.0 µM 34% | [2]; at 1.2 µM 2% | [2]; at 3.7 µM 1% | [2]; at 11.0 µM 5% | [2]; at 33.0 µM 6% | [2]; at 100.0 µM 4% | [3]; at 1.2 µM 3% | [3]; at 3.7 µM 10% | [3]; at 11.0 µM 24% | [3]; at 33.0 µM 42% | [3]; at 100.0 µM 46% | [4]; at 1.2 µM -4% | [4]; at 3.7 µM 2% | [4]; at 11.0 µM 5% | [4]; at 33.0 µM 7% | [4]; at 100.0 µM 10% | [5]; at 1.2 µM 3% | [5]; at 3.7 µM 18% | [5]; [17] -23% | [5]; at 11.0 µM 31% | [5]; at 33.0 µM 48% | [5]; [18] 30% | [5]; at 50.0 µM 7% | [5]; at 100.0 µM 35% | [6]; at 1.2 µM -1% | [6]; at 3.7 µM 5% | [6]; [17] -4% | [6]; at 11.0 µM -1% | [6]; at 33.0 µM 6% | [6]; [18] 23% | [6]; at 50.0 µM 24.4% | [6]; at 100.0 µM 6% | [7]; at 1.2 µM 1% | [7]; at 3.7 µM 6% | [7]; at 11.0 µM 8% | [7]; at 33.0 µM 6% | [7]; at 100.0 µM 7% | [8]; [17] 19% | [8]; [18] 0% | [8]; at 50.0 µM -5.05% | [9]; at 1.2 µM -3% | [9]; at 3.7 µM -1% | [9]; at 11.0 µM 0% | [9]; at 33.0 µM 9% | [9]; at 100.0 µM 4% | [10]; [17] -18% | [10]; [18] 4% | [10]; at 50.0 µM -19.8% | [11]; at 1.2 µM 42% | [11]; at 3.7 µM 67% | [11]; [17] 65% | [16]; at 1.2 µM -1% | [16]; at 3.7 µM 3% | [16]; at 11.0 µM 6% | [16]; at 33.0 µM 7% | [16]; at 100.0 µM 7% | [12]; at 1.2 µM 1% | [12]; at 3.7 µM -1% | [12]; at 11.0 µM 4% | [12]; at 33.0 µM 11% | [12]; at 100.0 µM 28% | [15]; at 1.2 µM -2% | [15]; at 3.7 µM -1% | [15]; at 11.0 µM 6% | [15]; at 33.0 µM 7% | [15]; at 100.0 µM -6%

Cc1ccc2ccc(O)cc2c1
active: [1]; at 100.0 µM 80% | [2]; at 100.0 µM 71% | [5]; at 100.0 µM 92% | [6]; [18] 95% | [8]; at 50.0 µM 80.1% | [9]; at 100.0 µM 83% | [10]; at 50.0 µM 82% | [11]; at 50.0 µM 86.7% | [11]; at 100.0 µM 88%
inactive: [1]; at 1.2 µM -31% | [1]; at 3.7 µM -35% | [1]; at 11.0 µM -30% | [1]; at 33.0 µM -31% | [2]; at 1.2 µM -22% | [2]; at 3.7 µM -16% | [2]; at 11.0 µM -19% | [2]; at 33.0 µM -11% | [3]; at 1.2 µM -25% | [3]; at 3.7 µM -49% | [3]; at 11.0 µM -25% | [3]; at 33.0 µM -12% | [3]; at 100.0 µM 46% | [4]; at 1.2 µM -25% | [4]; at 3.7 µM -19% | [4]; at 11.0 µM -22% | [4]; at 33.0 µM -21% | [4]; at 100.0 µM 50% | [5]; at 1.2 µM -23% | [5]; at 3.7 µM -28% | [5]; [17] -9% | [5]; at 11.0 µM -38% | [5]; at 33.0 µM -11% | [5]; [18] 33% | [5]; at 50.0 µM 58.2% | [6]; at 1.2 µM -37% | [6]; at 3.7 µM -33% | [6]; [17] -10% | [6]; at 11.0 µM -32% | [6]; at 33.0 µM -42% | [6]; at 50.0 µM 1.85% | [6]; at 100.0 µM 50% | [7]; at 1.2 µM -18% | [7]; at 3.7 µM -20% | [7]; at 11.0 µM -23% | [7]; at 33.0 µM -25% | [7]; at 100.0 µM 56% | [8]; [17] 5% | [8]; [18] 43% | [9]; at 1.2 µM -10% | [9]; at 3.7 µM -13% | [9]; at 11.0 µM -9% | [9]; at 33.0 µM -17% | [10]; [17] 4% | [10]; [18] 53% | [11]; at 1.2 µM 4% | [11]; at 3.7 µM 10% | [11]; [17] 4% | [11]; at 11.0 µM 14% | [11]; at 33.0 µM 14% | [11]; [18] 23% | [16]; at 1.2 µM -18% | [16]; at 3.7 µM -19% | [16]; at 11.0 µM -21% | [16]; at 33.0 µM -20% | [16]; at 100.0 µM 56% | [13]; at 1.2 µM -24% | [13]; at 3.7 µM -14% | [13]; at 11.0 µM -38% | [13]; at 33.0 µM -19% | [13]; at 100.0 µM 32% | [14]; [17] -33% | [14]; [18] 63% | [14]; at 50.0 µM 48.5%
